{"source": "PubChem BioAssay AID651800", "about": "(The Scripps Research Institute Molecular Screening Center, 2012)", "note": "Hit rate of the full screen: of about 360,000 compounds, about 1,300 (0.36%) were called active. The sample as a whole holds a higher share of actives than the screen did. A number with no mark means an inactive call. Cut-off read from the data, not from the text of the source: active = inhibition above about 19%; inactive = the rest.", "data": [{"tested_on": "T-cell receptor (TCR)", "test": "small molecules blocking TCR binding to CD3 – biochemical, fluorescence, TAMRA-labeled TCR probe, primary screen (AID 651800);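 note: recombinant mutant TCR 2C K166C tagged with TAMRA read by polarization; 0% = receptor in buffer alone and 100% = receptor with positive control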", "settings": "at 9.4 µM, active compounds read high", "values": [{"molecule": "CN(C(=O)COC(=O)c1cc(-c2ccco2)nc2ccccc12)C1CCS(=O)(=O)C1", "note": "(centres undefined)", "inhibition": "30.6% (active)"}, {"molecule": "COC(=O)c1c(-c2ccc(OC)cc2)c2c(c3c4ccccc4n(S(=O)(=O)c4ccc(C)cc4)c13)C(=O)N(C)C2", "inhibition": "0.77%"}, {"molecule": "NCCN1CCN2C(=O)CN(C(=O)c3ccccc3)CC12", "note": "(centres undefined)", "inhibition": "-1.77%"}, {"molecule": "CN1CCCCC(NC(=O)C(C)(C)C)C1=O", "note": "(centres undefined)", "inhibition": "-0.73%"}, {"molecule": "O=C(NCc1ccccc1)[C@H]1CCCN1C(=O)[C@H]1CCCN1C(=O)c1cc(F)cc(F)c1", "inhibition": "1.6%"}, {"molecule": "COc1ccc(-c2ccc3c(n2)CCCN3S(=O)(=O)c2ccc(C)cc2)cc1", "inhibition": "-3.11%"}, {"molecule": "Nc1ncnc2c1ncn2C1OC(CO)CC1O", "note": "(centres undefined)", "inhibition": "-7.35%"}, {"molecule": "CCOc1ccccc1C(=O)N1CCC[C@@H]1C(=O)N1CCC[C@H]1C(=O)NCc1ccccc1", "inhibition": "-2.28%"}, {"molecule": "COc1ccc(/C(N)=N/OC(=O)CCCc2ccccc2)cc1", "inhibition": "3.62%"}, {"molecule": "O=C(NN=Cc1ccco1)C(=O)Nc1ccc(Cl)c([N+](=O)[O-])c1", "inhibition": "3.53%"}, {"molecule": "O=C(N/N=C/c1ccoc1)c1ccc(Cl)cc1Cl", "inhibition": "2.14%"}, {"molecule": "CC(=NNC(N)=O)c1ccc(Cl)c(-n2cccc2)c1", "inhibition": "-1.93%"}, {"molecule": "Cc1cc2occ(CC(=O)NNC(=O)c3ccccc3F)c2cc1C", "inhibition": "2.71%"}, {"molecule": "COc1ccc(-c2c(-c3cc(OC)cc(OC)c3)n(C)c3ccc(-c4ccn[nH]4)cc23)cc1", "inhibition": "23.9% (active)"}, {"molecule": "COC(=O)C1=C(C(=O)OC)C2C=C(C(C)C)C1C(=O)C2(C)O", "note": "(centres undefined)", "inhibition": "-5.88%"}, {"molecule": "O=C(NNC1=NCCC1)c1cccc(S(=O)(=O)N2CCCCC2)c1", "inhibition": "-7.2%"}, {"molecule": "CCN(CC(=O)Nc1ccc2c(c1)OCO2)S(=O)(=O)c1ccccc1", "inhibition": "-7.59%"}, {"molecule": "C=CCn1c(=O)c(C(=O)NCc2ccc3c(c2)OCO3)c(O)c2ccccc21", "inhibition": "4.79%"}, {"molecule": "COC(=O)Cc1nnn2c1[C@H](C)[C@@H](OC)c1cc(Br)ccc1-2", "inhibition": "-3.71%"}, {"molecule": "COc1ccc(S(=O)(=O)Nc2ccc3c(c2)C(=O)N([C@H](C)CO)C[C@H](C)[C@@H](CN(C)C)OCCCC[C@H](C)O3)cc1", "inhibition": "-1.68%"}, {"molecule": "Cc1ccc2nc(CN(C)C(=O)[C@@H](Cc3ccccc3)NC(=O)[C@H]3O[C@@H](n4ccc(=O)[nH]c4=O)[C@H](O)[C@@H]3O)[nH]c2c1", "inhibition": "3.29%"}, {"molecule": "CC1CCCN(c2cccc3c2S(=O)(=O)N(Cc2ccc(F)cc2)[C@@H](C)[C@H](c2ccccc2)O3)C1", "note": "(some centres undefined)", "inhibition": "-3.78%"}, {"molecule": "C/C=C/C=C/C(=O)O", "inhibition": "27.1% (active)"}, {"molecule": "Cc1cc(OCCCC(=O)Nc2cc(S(=O)(=O)N3CCOCC3)ccc2N2CCOCC2)ccc1Cl", "inhibition": "0.46%"}, {"molecule": "O=S1(=O)c2c(cccc2N2CCCCC2)O[C@H](COCc2ccccc2)CN1C1CC1", "inhibition": "2.48%"}, {"molecule": "COC(=O)Cc1nnn2c1[C@H](C)[C@H](c1ccccc1Br)OCC2", "inhibition": "-3.6%"}, {"molecule": "Cn1c(=O)c(C(=O)Nc2ncccn2)c(O)c2ccccc21", "inhibition": "3.65%"}, {"molecule": "O=C(Nc1cccc2ccccc12)NC1CC1", "inhibition": "10.8%"}, {"molecule": "CC(C)CNc1cccc2c1S(=O)(=O)N[C@H](CC(C)C)CO2", "inhibition": "-1.27%"}, {"molecule": "CC(=O)c1ccc(S(=O)(=O)NCC2CCN(C(=O)C(=O)c3cccs3)CC2)cc1", "inhibition": "-11.4%"}, {"molecule": "CN(C)CCNC(=O)Cc1ccc([N+](=O)[O-])cc1", "inhibition": "6.84%"}, {"molecule": "CC12CCC(C(=O)N(NC(=O)c3ccccc3O)C1=O)C2(C)C", "note": "(centres undefined)", "inhibition": "33.6% (active)"}, {"molecule": "CC1(C)CC(=O)C=C(NCCN2CCNCC2)C1", "inhibition": "5.49%"}, {"molecule": "Cc1c(CC(=O)N2CCN(C(=O)C3COc4ccccc4O3)CC2)c(=O)oc2c(O)c(O)ccc12", "note": "(centres undefined)", "inhibition": "82.2% (active)"}, {"molecule": "CC(=O)c1c(C)[nH]c(C(=O)COc2ccc3c(C)cc(=O)oc3c2)c1C", "inhibition": "-7.65%"}, {"molecule": "C[C@H](CO)N1C[C@H](C)[C@@H](CN(C)C(=O)Nc2ccccc2F)OCc2cn(nn2)CCCC1=O", "inhibition": "4.97%"}, {"molecule": "CCN(C(=O)Nc1cccc2ccccc12)c1ccccc1", "inhibition": "66.9% (active)"}, {"molecule": "Cc1ccc(NC(=O)N2c3ccccc3SC2c2ccco2)c(C)c1", "note": "(centres undefined)", "inhibition": "1.82%"}, {"molecule": "Cc1ccc2nc(-c3ccc(NC(=O)CN(C)S(=O)(=O)c4ccccc4)cc3)sc2c1", "inhibition": "8.35%"}, {"molecule": "O=C(N[C@H](C(=O)N1CCC[C@H]1C(=O)NCCc1ccccc1Cl)c1ccccc1)c1ccccc1", "inhibition": "7.43%"}, {"molecule": "COc1ccc(C2(CNC(=O)Cc3ccc(OC)c(OC)c3)CCCC2)cc1", "inhibition": "8.2%"}, {"molecule": "NNC(=O)c1oc2nc(-c3ccccc3)cc(-c3ccco3)c2c1N", "inhibition": "16.2%"}, {"molecule": "C=CCN1C(=O)N(Cc2ccccc2)c2ccccc2S1(=O)=O", "inhibition": "-2.76%"}, {"molecule": "CCN1C(=O)N[C@@H]2C[C@H](C(=O)N3CCCC3)[C@H](C)[C@H](c3ccccc3)C[C@@H]21", "inhibition": "2.71%"}, {"molecule": "CCOC(=O)c1c(N)c(C#N)nn1-c1ccccc1C(=O)OC", "inhibition": "-3.5%"}, {"molecule": "COc1ccccc1C(=O)N1O[C@]23C=C[C@]14C[C@@H](O)CC[C@]4(C)C2CC[C@]1(C)[C@@H]([C@H](C)/C=C/[C@H](C)C(C)C)CC[C@H]13", "note": "(some centres undefined)", "inhibition": "-1.2%"}, {"molecule": "CCCCCCc1cc2cc(-c3nnc(-c4cccc(OC)c4)o3)c(=O)oc2cc1O", "inhibition": "-0.99%"}, {"molecule": "CNC(=S)NNC(=O)c1cccn(Cc2ccccc2)c1=O", "inhibition": "45.4% (active)"}, {"molecule": "COCCCNC(=O)C[C@H]1C[C@@]2(C(=O)OC)C(=C[C@H](C(C)(C)C)O[C@@H]2C)N(Cc2ccc3c(c2)OCO3)C1=O", "inhibition": "3.16%"}, {"molecule": "Cc1c(Cl)cccc1NC(=O)CCC(=O)N/N=C/c1ccco1", "inhibition": "1.69%"}, {"molecule": "CNS(=O)(=O)c1ccc2c(c1)[nH]c(=S)n2C", "inhibition": "45.4% (active)"}, {"molecule": "Cc1ccc(O)c(/C=N/NC(=O)COc2ccc3c(C)cc(=O)oc3c2)c1", "inhibition": "35% (active)"}, {"molecule": "CC(C)(C)C(c1nc2ccccc2[nH]1)n1c(Cc2csc3ccccc23)nc2ccccc21", "note": "(centres undefined)", "inhibition": "5.18%"}, {"molecule": "C=CCn1c(=O)c(C(=O)Nc2ncccc2O)c(O)c2ccccc21", "inhibition": "29.1% (active)"}, {"molecule": "Oc1ccc(N=Cc2c(O)ccc3ccccc23)cc1", "inhibition": "44.6% (active)"}, {"molecule": "COC(=O)c1ccc(-c2c(-c3ccccc3)ncc3cc(OC)c(OC)cc23)cc1", "inhibition": "-0.95%"}, {"molecule": "COC(=O)C1=C(C)N(Cc2ccccc2C(F)(F)F)C(=NCC2CC2)NC1c1cccc(Cl)c1", "note": "(centres undefined)", "inhibition": "5.09%"}, {"molecule": "COC(=O)C1=C(C)N(Cc2ccc(F)cc2)C(=S)NC1c1cccc(Cl)c1", "note": "(centres undefined)", "inhibition": "3%"}, {"molecule": "CCN(CC)CCCC(C)n1c2nc(=O)[nH]c(=O)c-2nc2cc(Cl)ccc21", "note": "(centres undefined)", "inhibition": "54.6% (active)"}, {"molecule": "COCCOC(=O)c1sc(=S)n(CCOC)c1N", "inhibition": "38.1% (active)"}, {"molecule": "COc1ccc2c(-c3ccccc3)cc(SCC(=O)N(C)C3CCS(=O)(=O)C3)nc2c1", "note": "(centres undefined)", "inhibition": "1.46%"}, {"molecule": "Nc1[nH]c(C(=O)c2ccccc2)c(-c2ccc(Cl)cc2Cl)c1C(=O)c1ccccc1", "inhibition": "4.17%"}, {"molecule": "Nc1ccn([C@@H]2O[C@H](C(=O)N[C@H]3CCCCNC3=O)[C@@H](O)[C@H]2O)c(=O)n1", "inhibition": "1.09%"}, {"molecule": "CCOC(=O)C(C)n1nc(-c2ccccc2)c2ccccc2c1=O", "note": "(centres undefined)", "inhibition": "1.19%"}, {"molecule": "COc1cc(C(=O)NCC2(c3ccccc3)CCCC2)ccc1OC(C)C", "inhibition": "35.4% (active)"}, {"molecule": "Nc1nc(CC(=O)CSc2ccc(Cl)cc2)nc(Nc2ccc(F)cc2)n1", "inhibition": "4.84%"}, {"molecule": "Cc1cc(=O)n2[nH]c(-c3sccc3-n3c(C)ccc3C)cc2n1", "inhibition": "-6.69%"}, {"molecule": "COc1ccccc1Cc1c(-c2ccc(F)cc2)nc2ccc(C)cn12", "inhibition": "-1.71%"}, {"molecule": "O=C(c1cc(-c2ccco2)nc2ccccc12)N(Cc1nnc(-c2ccc(Cl)cc2)o1)C1CC1", "inhibition": "-2.45%"}, {"molecule": "Brc1ccc(COCCc2cn(Cc3ccccc3)c3ccccc23)cc1", "inhibition": "-0.9%"}, {"molecule": "COc1ccc(CC(=O)N/N=C/c2cc([N+](=O)[O-])cc(Br)c2O)cc1", "inhibition": "37.3% (active)"}, {"molecule": "COc1cccc(CNC(=O)[C@H]2CCCN2C(=O)[C@H]2CCCN2C(=O)c2ccc(F)cc2)c1", "inhibition": "5.75%"}, {"molecule": "COc1ccc(C(=O)NNc2cc(C)nc(NNC(=O)c3ccc(OC)cc3)n2)cc1", "inhibition": "19.4% (active)"}, {"molecule": "COc1ccc(C(=O)NCC[N+](C)(C)C)cc1", "inhibition": "-6.67%"}, {"molecule": "COc1cc(/C=C(/NC(=O)c2ccccc2)C(=O)Nc2cccc(O)c2)c([N+](=O)[O-])cc1OC", "inhibition": "-4.87%"}, {"molecule": "O=c1ccc2c(-c3ccccc3S(=O)(=O)O)c3ccc(O)c(O)c3oc-2c1O", "inhibition": "33.4% (active)"}, {"molecule": "COC(=O)Nc1nc2ccc(C(=O)C3CC3)cc2[nH]1", "inhibition": "2.68%"}, {"molecule": "COc1ccccc1C(=O)NNC(=O)c1ccc(NC(=O)c2ccccc2)cc1", "inhibition": "37.3% (active)"}, {"molecule": "COC(=O)C1=C(C)N(Cc2cccc(C(F)(F)F)c2)C(=NCc2cccc(C(F)(F)F)c2)NC1c1ccccc1C(F)(F)F", "note": "(centres undefined)", "inhibition": "7%"}]}]}
